Compounds with a hit are over-represented: about 9.9% of the library has one in this group of screens.
Tau ThT inhib = qHTS for Inhibitors of Tau Fibril Formation, Thioflavin T Binding. Microtubule-associated protein tau (Homo sapiens), P10636. recombinant tau K18 P301L, heparin-induced fibrillization, ThT fluorescence. Potency, µM (doses to about 57.4 µM), for inactives: at the highest dose activity, negative = inhibition, most hits filed as inhibitors. hit rate 2.1% among 270,000. AID 1460, 2008; note: nearly all actives have a fitted effect of over 55% in size
Target sequence (P10636 561-689 P618L limits assumed): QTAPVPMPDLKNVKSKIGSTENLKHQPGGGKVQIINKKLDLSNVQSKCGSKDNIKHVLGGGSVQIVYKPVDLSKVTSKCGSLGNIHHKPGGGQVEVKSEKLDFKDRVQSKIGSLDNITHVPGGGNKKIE
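K18 P301L tau (15 uM + 0.24 uM Alexa 594-tagged), heparin 20 uM, NaOAc pH 7, 6 h 37 C; ThT 30 uM, 1 h RT, ex 450/em 510 nm.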
HPGD inh = qHTS Assay for Inhibitors of HPGD (15-Hydroxyprostaglandin Dehydrogenase). purified HPGD, NADH fluorescence kinetic, PGE2 substrate. Potency, µM, without a hit: at the highest dose activity change, negative = inhibition, actives largely listed as inhibitors. hit rate 4.3% among 150,000. AID 894, 2007; active = well fitted inhibition curve with a large enough effect, not every such curve was filed as active; inconclusive = small, poorly fitted or top-dose-only effect, or another doubt; inactive = no such curve, though single readings can be large or run the other way
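20 nM HPGD preincubated 15 min at room temperature with compound in 50 mM Tris-HCl pH 8, 0.01% Tween 20. Started with 1 mM NAD+ and 30 uM prostaglandin E2; NADH fluorescence (360/450 nm) read 5 times over 30-s intervals, last minus first.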
Tau FP inhib = qHTS for Inhibitors of Tau Fibril Formation, Fluorescence Polarization | K18 P301L tau heparin fibrillization, Alexa594 FP, 6 h | Potency, µM (titrated, usually from 57.7 µM), for the others: at the top dose activity, negative = inhibition, actives largely listed as inhibitors | hit rate 0.39% among 280,000; note: nearly all actives have a fitted effect of over 55% in size
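FP of Alexa 594-tau after heparin (20 uM) induction. Substrate: human K18 P301L, 15 uM unlabeled, 0.24 uM labeled. Buffer 100 mM sodium acetate pH 7. 6 hr, 37 C.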
Tau fluor cs = Counterscreen qHTS for Inhibitors of Tau Fibril Formation, Fluorescence Polarization. tau K18 P301L Alexa594 fluorescence, heparin fibrillization. Potency, µM (titrated, usually from 57.7 µM), for the others: at the top dose activity change, negative = decrease. hit rate 0.93% among 280,000; note: nearly all actives have a fitted effect of over 55% in size
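Human tau K18 P301L (15 uM unlabeled, 0.24 uM Alexa 594-labeled) in 100 mM sodium acetate pH 7 with 20 uM heparin, 6 hr at 37 C. ThT 30 uM added, 1 hr ambient; Alexa 594 FP and total fluorescence read at 555/632 nm.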
JMJD2E inh = qHTS Assay for Inhibitors of Human Jumonji Domain Containing 2E (JMJD2E). JMJD2E catalytic domain, FDH-coupled NADH fluorescence (FDH is formaldehyde dehydrogenase). hit rate 1.6% among 230,000. Potency, µM (titrated, usually from 57.1 µM), for inactives: at the highest dose activity change, negative = inhibition, actives largely listed as inhibitors. AID 2147, 2009. Lysine-specific demethylase 4E (Homo sapiens), B2RXH2; active = well fitted inhibition curve with a large enough effect, not every such curve was filed as active; inconclusive = small, poorly fitted or top-dose-only effect, or another doubt; inactive = no such curve, though single readings can be large or run the other way;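 note: 0% = wells with enzyme and -100% = buffer wells without enzyme; nearly all actives have a fitted effect of over 50% in size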
Target sequence (B2RXH2 1-337 limits assumed): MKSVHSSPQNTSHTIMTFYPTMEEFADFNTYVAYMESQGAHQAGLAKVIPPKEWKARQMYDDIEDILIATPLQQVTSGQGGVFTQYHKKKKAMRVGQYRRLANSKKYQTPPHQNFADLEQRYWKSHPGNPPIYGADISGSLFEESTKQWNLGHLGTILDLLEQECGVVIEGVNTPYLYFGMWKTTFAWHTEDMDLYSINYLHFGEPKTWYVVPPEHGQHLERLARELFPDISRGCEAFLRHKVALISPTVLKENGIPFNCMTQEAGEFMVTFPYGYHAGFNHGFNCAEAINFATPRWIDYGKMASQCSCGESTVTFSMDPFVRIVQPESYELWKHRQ
ALDH1A1 inh = qHTS Assay for Inhibitors of Aldehyde Dehydrogenase 1 (ALDH1A1); Aldehyde dehydrogenase 1A1 (Homo sapiens), P00352; Purified ALDH1A1, NADH fluorescence, propionaldehyde substrate; Potency, µM (series often up to 75.3 µM), for inactives: top-dose activity, negative = inhibition, usual class: inhibitors; hit rate 7.3% among 220,000; active = well fitted inhibition curve with a large enough effect, not every such curve was filed as active; inconclusive = small, poorly fitted or top-dose-only effect, or another doubt; inactive = no such curve, though single readings can be large or run the other way;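 note: plate controls were no enzyme wells and a reference inhibitor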
Active calls of the source: *; ? = inconclusive; / = no result given; [ ] = dose if it differs, or a comment. Unless noted, calls come from the whole dose curve; as a rule, active = well fitted curve in the direction sought with a large enough effect; inconclusive = small, poorly fitted or top-dose-only effect, or another doubt; inactive = no such curve, though single readings can be large; an effect the other way counts as inactive or inconclusive. Unless noted, % is set by controls: 0 for no effect and ±100 for the full control effect; potency is the fitted concentration of half-maximal effect.

SMILES | Tau ThT inhib | HPGD inh | Tau FP inhib | Tau fluor cs | JMJD2E inh | ALDH1A1 inh
COC(=O)c1ccccc1-c1ccc(/C=N/Nc2nc(N3CCCC3)nc(N3CCCC3)n2)o1 | ? | / | 19% | ? | ? | /
O=C(CCSc1ccccn1)c1ccccc1 | ? | / | ? | 2% | -7% | 0.25µM*
COc1ccccc1-n1cnnc1SCC(=O)Nc1nc(C)c(Cl)cc1Cl | -8% | 4% | 6% | -4% | 5% | ?
Cc1cc(Nc2ccccc2N2CCOCC2)n2ncnc2n1 | -3% | 18µM* | 1% | -4% | 1% | 4%
CCN(CC)c1ccc(/C=C(\C#N)C(N)=O)cc1 | ? | / | 4% | -12% | -4% | 32µM*
COc1cnc(SCCC(F)=C(F)F)[nH]c1=O | -7% | / | 5% | -5% | -2% | 2%
Cc1ccc(Cl)cc1N1CCN(C(=O)Cc2ccc(-n3c(=O)[nH]c4ccsc4c3=O)cc2)CC1 | -9% | -8% | 0% | -20% | -6% | 18%
CC1(C)CC(NC(=O)c2sc3cc(Cl)ccc3c2Cl)CC(C)(C)N1 | -6% | / | -6% | -7% | 2% | -12%
CSc1ccccc1NC(=O)c1noc2c1CCC2 | ? | ? | 12% | -28% | -6% | 25µM*
Clc1ccccc1-c1nnc2sc(C3COc4ccccc4O3)nn12 (stereo not given) | ? | 20µM* | -3% | -16% | 7% | 7.1µM*
C[C@@H](C(=O)NCC1CC1)[C@H]1C[C@]1(C)[C@H](NC(=O)OCc1ccccc1)c1ccccc1 | ? | -9% | 2% | -15% | 4% | 18µM*
C[C@H]1C(O)[C@@]23CCC4C5(C=[N+](CCO)C[C@]4(C)CCC5)C2C[C@@H]1C3 (stereo not given in full) | -7% | -3% | -7% | -10% | 13% | -4%
CCc1ccc(-n2nc(C)c3c(C)cc(=O)n(CC(=O)NCc4ccc(C)cc4)c32)cc1 | 1% | / | -3% | 3% | / | /
CCC(Oc1ccccc1)C(=O)NCCOC (stereo not given) | -3% | -9% | 0% | -2% | -1% | -8%
Cc1ccccc1-c1nc2sc3c(c2c(=O)n1N)CCCC3 | -25% | 25µM* | 3% | -12% | -3% | ?
COc1ccc(Cn2nnnc2C(c2cccs2)N2CCN(c3ccccc3)CC2)cc1 (stereo not given) | -2% | -17% | 11% | -13% | 6% | -6%
Nc1ccc(-c2nc3ccc(N)cc3[nH]2)cc1 | ? | / | -1% | ? | ? | ?
N#Cc1c(C(F)(F)F)cc(-c2ccccc2)nc1SCC(=O)Nc1sc2c(c1C#N)CCC2 | -5% | -19% | 2% | -5% | 5% | -8%
O=C(NCc1cccs1)c1ccncc1 | -1% | 1% | 4% | 4% | 0% | -1%
Cc1ccc2nc(NC(=O)C3CCN(S(=O)(=O)c4cc([N+](=O)[O-])ccc4Cl)CC3)sc2c1 | ? | -16% | 6% | ? | -3% | ?
CCCn1c2ccc(F)cc2c2nnc(SCCN(CC)CC)nc21 | -5% | / | -6% | -2% | / | /
CC(C)COC(=O)NCCCOC(=O)Nc1ccccc1 | -8% | -11% | 3% | -10% | 0% | 22µM*
CCC1(C)NC(=O)N(CC(=O)Nc2sc3c(c2C(=O)OC)CCCCC3)C1=O (stereo not given) | -10% | -4% | 12% | -6% | -2% | ?
COc1cccc(CNC(=O)CCl)c1 | 5% | -22% | 7% | 1% | 4% | 7.1µM*
Cc1ccc(-c2cn3cccc(C)c3n2)cc1 | -15% | / | -2% | -13% | -1% | ?
SMILES | Tau ThT inhib | HPGD inh | Tau FP inhib | Tau fluor cs | JMJD2E inh | ALDH1A1 inh
CCCNC(=O)Cc1c(C)oc2ccccc12 | / | / | -6% | -25% | 7% | /
N#C/C(=C1/C(=O)Nc2ccc(Br)cc21)c1ccccn1 | 28µM* | / | ? | -21% | 16% | 2%
O=C(NC(c1ccccc1)c1ccccc1)c1cccc(S(=O)(=O)NCc2ccccc2)c1 | 1% | -14% | -7% | -27% | -2% | 4.5µM*
NC(=S)c1ccc[n+]([C@@H]2O[C@@H](COP(=O)([O-])OP(=O)(O)OC[C@H]3O[C@@H](n4cnc5c(N)ncnc54)[C@H](OP(=O)(O)O)[C@H]3O)C(O)C2O)c1 (stereo not given in full) | 8% | ? | 1% | 1% | ? | 28µM*
C/C(=N\NC(=O)c1ccc(NS(=O)(=O)c2cccs2)cc1)c1ccc(O)cc1O | ? | / | 8% | ? | 13µM* | ?
Nc1ccccc1Nc1cc(-c2ccccc2)nn1-c1ccccc1 | ? | -11% | 16% | 14µM*[quencher] | ? | 5%
Cc1ccc(NC(=O)CSCC(=O)Nc2ncc3c(n2)CC(c2ccco2)CC3=O)cc1 (stereo not given) | ? | 2% | -13% | -15% | -1% | 4µM*
CCC(C)C(=O)Nc1nc(-c2ccc3c(c2)NC(=O)CO3)cs1 (stereo not given) | -3% | -26% | 5% | -18% | 0% | 20µM*
O=C(O[C@@H]1OC2COC(=O)c3cc(O)c(O)c(O)c3-c3c(cc(O)c(O)c3O)C(=O)O[C@@H]([C@H]1O)[C@@H]2O)c1cc(O)c(O)c(O)c1 | 7.9µM* | 1.8µM* | ? | 13µM*[quencher] | -2% | -10%
COc1ccc(C=NCCCN2CCOCC2)cc1 | -9% | -8% | 2% | -1% | ? | 20µM*
O=C(CSc1nnc(CNc2ccccc2)o1)N1CCCc2ccccc21 | ? | -5% | -3% | -13% | -2% | 8.9µM*
Cc1cccc(C)c1-n1cccc1/C=C1/C(=N)N2C(=NC1=O)SN=C2S(C)(=O)=O | ? | / | -14% | -19% | -11% | ?
CN(C)S(=O)(=O)c1ccc(C(=O)NCc2nnc(SCC(=O)Nc3ccc(F)cc3)n2-c2ccc(F)cc2)cc1 | -3% | -12% | -10% | ? | -3% | 7.1µM*
O=C(NNC(=S)NC(=O)C12CC3CC(CC(C3)C1)C2)c1ccncc1 | -5% | -12% | 1% | -5% | ? | -14%
O=C(CCCN1C(=O)/C(=C/c2ccccc2)SC1=S)Nc1cccc(O)c1 | ? | / | ? | 14µM*[quencher] | -23% | 9%
NS(=O)(=O)c1ccc(Nc2nc(-c3ccc(F)cc3)cs2)cc1 | ? | / | 12% | 16µM*[quencher] | -9% | 7%

From PubChem BioAssay
